Laboratory results published in PubChem BioAssay (NCI).
This is part of a sample that, as a whole, favours compounds with a hit. Of some 83,000 tested, about 20% had one in any assay.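 Cells were grown in 96-well plates and exposed to the test compound at a single concentration for 48 hours; results are reported as percent growth, with values below 10 considered active.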 Values without a mark were called inactive. Activity calls are given as the source filed them.

Tests used:
Assay in all cases: NCI-60 one-dose screen, 48 h (100 = growth as untreated, 0 = no growth, -100 = all killed)
Settings in all cases: 10 µM unless noted
SK-MEL-2 melanoma = tested on: SK-MEL-2 melanoma
EKVX NSCLC = tested on: EKVX NSCLC
SN12C renal = tested on: SN12C renal
UO-31 renal = tested on: UO-31 renal
TK-10 renal = tested on: TK-10 renal
ACHN renal = tested on: ACHN renal
CAKI-1 renal = tested on: CAKI-1 renal
A498 renal = tested on: A498 renal
CCRF-CEM leukemia = tested on: CCRF-CEM leukemia
MOLT-4 leukemia = tested on: MOLT-4 leukemia
SR leukemia = tested on: SR leukemia
RPMI-8226 leukemia = tested on: RPMI-8226 leukemia
OVCAR-8 ovarian = tested on: OVCAR-8 ovarian
OVCAR-5 ovarian = tested on: OVCAR-5 ovarian
OVCAR-4 ovarian = tested on: OVCAR-4 ovarian
SK-OV-3 ovarian = tested on: SK-OV-3 ovarian
IGROV1 ovarian = tested on: IGROV1 ovarian
OVCAR-3 ovarian = tested on: OVCAR-3 ovarian
HS 578T breast = tested on: HS 578T breast
NCI/ADR-RES ovarian = tested on: NCI/ADR-RES ovarian

Row | SMILES | growth (SK-MEL-2 melanoma) | growth (EKVX NSCLC) | growth (SN12C renal) | growth (UO-31 renal) | growth (TK-10 renal) | growth (ACHN renal) | growth (CAKI-1 renal) | growth (A498 renal) | growth (CCRF-CEM leukemia) | growth (MOLT-4 leukemia) | growth (SR leukemia) | growth (RPMI-8226 leukemia) | growth (OVCAR-8 ovarian) | growth (OVCAR-5 ovarian) | growth (OVCAR-4 ovarian) | growth (SK-OV-3 ovarian) | growth (IGROV1 ovarian) | growth (OVCAR-3 ovarian) | growth (HS 578T breast) | growth (NCI/ADR-RES ovarian)
1 | CCOC(=O)c1c(C)c2c(n1Cc1ccccc1)CSCC2=O | -14.5% [100 µM] (active) | 12.4% [100 µM] | 13.7% [100 µM] | 24.6% [100 µM] | 11.5% [100 µM] | 10.6% [100 µM] | -30.5% [100 µM] (active) | 25.6% [100 µM] | 10.5% [100 µM] | 12.9% [100 µM] | -2.43% [100 µM] (active) | -5.25% [100 µM] (active) | 17.7% [100 µM] | 33.6% [100 µM] | 11.8% [100 µM] | 19.8% [100 µM] | 32.6% [100 µM] | -2.49% [100 µM] (active) | 46.8% [100 µM] | -5.65% [100 µM] (active)
2 | CC/C=C\C[C@H](O)C/C=C1/C(=O)C=C[C@@H]1C/C=C\CCCC(=O)O | 62.2% | 105% | 46.2% | 74.3% | 103% | 84.5% | 83.9% | 90.9% | 4.11% (active) | 5.7% (active) | 10.3% | 10.1% | 20% | 128% | 74.8% | 116% | 99.2% | 14.8% | 85% | 78.3%
3 | CN(C)CCCC1(c2ccc(F)cc2)OCc2cc(-c3cc4ccccc4s3)ccc21 (stereo not given) | 72.3% | 46.8% | 37% | 21% | 60.5% | 14.3% | 21.4% | 81% | 4.59% (active) | -8.07% (active) | -15% (active) | -3.17% (active) | 7.22% (active) | 55.8% | 16.8% | 68% | -28% (active) | -29.1% (active) | 27.2% | 23.7%
4 | COc1ccc(C(=O)Cn2c(C(=O)c3ccc(OC)cc3)nc3ccccc32)cc1 | 88.4% | 73.3% | 41% | 35.4% | 51.5% | 43.8% | 25.4% | 34.2% | 0.632% (active) | 15.6% | 16.4% | -7.09% (active) | 31.3% | 56.9% | 47.6% | 67.1% | 26.9% | -10.4% (active) | -12% (active) | -24.1% (active)
5 | NC1(CO)COC(c2ccccc2)OC1 (stereo not given) | 102% | 118% | 104% | 87.6% | 96.5% | 96.3% | 103% | 107% | 99.4% | 89% | 83.5% | 108% | 103% | 94.9% | 130% | 101% | 104% | 126% | 106% | 113%
6 | COc1ccc(-c2nc3c(N)c(CO)cnc3s2)cc1 | 105% | 48.4% | 108% | 84.6% | 91.9% | 93.4% | 88.7% | -19.1% (active) | 103% | 91.1% | 93.5% | 92.9% | 103% | 80.4% | 101% | 99.9% | 84.7% | 89.4% | 92.8% | 86.7%
7 | O=C(CCl)NNc1nccc(Nc2ccc(S(=O)(=O)Nc3ccncc3)cc2)n1 | 38% | 62.2% | 23.8% | 63.3% | 74.6% | 37.7% | 30.4% | 80.8% | 23.8% | 44% | 37.1% | 31.3% | 60.4% | 67.7% | 36.8% | 90.5% | 18.8% | 24.2% | 49.2% | 51%
8 | CCc1ccc(CCC(=O)Nc2ncc(Cc3cc(Cl)ccc3Cl)s2)o1 | 45.5% | 42.9% | 31.9% | 33.4% | 51% | 33.9% | 23.9% | -0.625% (active) | 10.4% | 14.7% | 15.3% | 12.3% | 19.2% | 24.5% | 50.3% | 34% | 23.5% | -2.36% (active) | 7.65% (active) | -3.44% (active)
9 | CC1=C(CCC(C)NCc2ccc(OCCCN3CCCCC3)cc2)C(C)(C)CCC1 (stereo not given) | -82.1% (active) | -39.1% (active) | -60.7% (active) | -95.5% (active) | -94.3% (active) | -83.6% (active) | -55.7% (active) | -71.5% (active) | -39.6% (active) | -41.7% (active) | -43.4% (active) | -39.6% (active) | -45.4% (active) | -49.8% (active) | -4.46% (active) | -74.1% (active) | -36.6% (active) | -70.4% (active) | -52.9% (active) | -40.5% (active)
10 | Cn1c2c(c3ccc(Cl)c(Cl)c31)C(C#N)C(C)(C)NC2=O (stereo not given) | 45.2% | 84.9% | 93.6% | 110% | 82.3% | 80.1% | 63.4% | -14.9% (active) | 87.9% | 59.4% | 66% | 72.1% | 95.1% | 77.7% | 89.6% | 105% | -5.28% (active) | 71.3% | 34.1% | 81.6%
11 | COc1cc(NC(=O)c2cncnc2Nc2ccc3c(ccn3Cc3ccccn3)c2)cc(OC)c1 | 45% | 68.4% | 56.2% | 46% | 73.3% | 66.5% | 44.2% | -12.5% (active) | 22.3% | 24.9% | 12.9% | 43.5% | 65.8% | 76.6% | 78.4% | 57.9% | 45.4% | 9.55% (active) | 35.2% | 35%
12 | CCSc1oc(C)nc1[P+](c1ccccc1)(c1ccccc1)c1ccccc1 | 50% | 25.9% | 27.7% | 82.3% | 48.1% | 83.4% | 70.6% | 19.3% | 37.7% | 38.4% | 36.2% | 5.08% (active) | 21.5% | 69.2% | 38.2% | 28% | 30.3% | 15.8% | 56.3% | 97.8%
13 | COC(=O)c1c2c(c(C)[n+]([O-])c1C)C(=O)C(NCc1cccc(Cl)c1)=CC2=O | 33.7% | 46.2% | 0.796% (active) | 50.6% | 73.5% | 26.6% | 42.2% | 106% | 17.5% | -12.6% (active) | 9.98% (active) | 26.9% | -5.76% (active) | 40.6% | -76% (active) | 81.3% | 2.76% (active) | -23.9% (active) | 79.1% | 0.849% (active)
14 | c1ccc(CCNc2c3ccccc3nc3ccccc23)cc1 | 86.3% | 36.3% | 33.1% | 24.2% | 53.2% | 21.6% | 30.3% | -5.19% (active) | 53.3% | 24.6% | 20.9% | 19.5% | 38.3% | 53.4% | 35% | 62.6% | 28% | 71% | 73.3% | 33.5%
15 | Nn1c(=O)c(=O)[nH]c2c(cnn2-c2ccccc2)c1=O | 122% | 98.9% | 105% | 82.2% | 109% | 105% | 94.3% | 113% | 108% | 101% | 94.5% | 103% | 97.3% | 108% | 118% | 102% | 118% | 107% | 111% | 106%
